Measured values: the supplement of paper PMC3334620
Over roughly 33,000 sequences, “E-score (-0.5 to 0.5)” has its median near -0.04; the highest 2% begin near 0.36. The list comes from a sample in which the highest values are over-represented; it also holds similar and randomly drawn sequences.

These sequences were tested against T1, Hmlalpha2 (UniProt P0CY09) (assay: PBM E-score (8-mer binding enrichment) (E-score (-0.5 to 0.5)); higher = stronger / more preferred TF binding). Conditions: protein concentration: 200 nM; construct: GST-full length.
T1 sequence: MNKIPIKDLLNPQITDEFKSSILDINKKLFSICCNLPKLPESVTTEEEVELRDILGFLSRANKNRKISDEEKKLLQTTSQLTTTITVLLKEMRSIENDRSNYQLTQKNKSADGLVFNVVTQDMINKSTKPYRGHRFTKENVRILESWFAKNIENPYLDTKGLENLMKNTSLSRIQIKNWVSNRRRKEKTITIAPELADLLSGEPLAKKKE
Summary of the method: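 Full-length yeast transcription factors or their DNA-binding domains, GST-tagged and expressed with PURExpress, were applied at about 100-200 nM to universal all-10-mer Agilent arrays. These arrays had been made double-stranded by primer extension on fresh or once-stripped slides. Detection used fluorescent anti-GST, normalisation used masliner, and E-scores for ungapped eight-base words pooled with reverse complements came from the Universal PBM Analysis Suite.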

| Sequence | PBM E-score |
| --- | --- |
| AGTTTTAA | 0.169 |
| ATCGCGTC | 0.216 |
| AATAAGCC | -0.212 |
| CCCATATC | -0.145 |
| AAAGGCTC | -0.223 |
| ATTAACGG | -0.00314 |
| GTACGTAA | 0.34 |
| AATCTGTA | 0.186 |
| GCGCACAC | -0.189 |
| GCTTGTTA | 0.286 |
| CGCGTAGA | 0.359 |
| GGGAGAGA | -0.33 |
| TTGTAAAA | 0.392 |
| GTTAACTA | 0.362 |
| ATTGTGTA | 0.42 |
| AGTACATC | 0.233 |
| GTTCTACA | 0.29 |
| AGGCGATG | -0.128 |
| CCTACATA | 0.13 |
| CTGTCCAA | -0.0758 |
| GCGTAACA | 0.29 |
| GTTACGCA | 0.277 |

| Sequence | PBM E-score |
| --- | --- |
| AGCTTGTC | 0.133 |
| ACATTACA | 0.449 |
| GCCTTGTA | 0.33 |
| GCTATGTA | 0.426 |
| CATGTTTC | 0.333 |
| CCCGCCAC | -0.152 |
| AGCGCGTA | 0.388 |
| CGCATGGA | -0.0665 |
| AAAACATA | 0.39 |
| AAATGTAC | 0.236 |
| CTTCAAAC | -0.0259 |
| GATTACTA | 0.213 |
| ATCATGAA | -0.0623 |
| ATTACAAG | 0.466 |
| ATACATGC | 0.427 |
| AGGTCGGA | -0.164 |
| CCCCATTC | -0.266 |
| TCCTACCA | -0.318 |
| ATAAGCAG | -0.00191 |
| CCAAGTCC | -0.309 |
| CTTCAACA | 0.341 |
| ACATGAAG | 0.338 |

| Sequence | PBM E-score |
| --- | --- |
| ACAACATC | 0.263 |
| GTGTGTTA | 0.435 |
| CTCCATCC | -0.1 |
| CGGGTCCA | -0.262 |
| AGAATGGG | -0.307 |
| ACAACATG | 0.451 |
| AAATGTTG | 0.0925 |
| AATCTACT | 0.098 |
| TTATGCAA | 0.11 |
| CTGTGTTA | 0.398 |
| AGCCACCC | -0.289 |
| CGGTAATA | -0.00682 |
| GATGTAAA | 0.433 |
| AGCATGTG | 0.22 |
| TGATTACA | 0.445 |
| CACAAAGG | -0.0549 |
| ACACGCAA | 0.35 |
| CACATGAG | 0.0365 |
| CACACGGG | 0.218 |
| AACACGAA | 0.386 |
| AAAGCGAG | 0.107 |
| CCATGTGC | 0.0482 |

| Sequence | PBM E-score |
| --- | --- |
| CTAGTTCA | 0.0551 |
| CGAAGAGC | -0.12 |
| CTAACACA | 0.376 |
| GAGTGTAA | 0.295 |
| GATCTACA | 0.345 |
| CGTACACA | 0.347 |
| ACTACCGA | -0.12 |
| AAACGACT | -0.0906 |
| CTGGAACC | -0.109 |
| CATGTATA | 0.466 |
| GAATACCC | -0.19 |
| GTTTAAAA | 0.215 |
| AAGGCCAC | -0.186 |
| CCGGACAA | 0.0112 |
| TATGTTGA | 0.364 |
| TTACATAA | 0.474 |
| GTGTGAGA | 0.0378 |
| ACCACGAC | -0.0364 |
| AGTAAACA | 0.337 |
| ATCCGTGG | -0.229 |
